This passage reports growth results from PubChem BioAssay (NCI).

Structures are written as SMILES. Compounds without any hit were thinned out: in the full panel of roughly 83,000, 20% have a hit.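 For each line, cells grew in 96-well plates with the test compound present at a single concentration for 48 hours.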 Unmarked numbers belong to inactive results. Active and inactive are the calls of the source.

For this test, the system named is MDA-MB-435 melanoma. Description: NCI-60 one-dose screen, 48 h (100 = growth as untreated, 0 = no growth, -100 = all killed). The note with it: 10 µM unless noted. On the procedure:
Growth inhibition of the MDA-MB-435 human Melanoma tumor cell line is measured as a screen for anti-cancer activity. Cells are grown in 96 well plates and exposed to the test compound for 48 hours. Compounds are tested at a single concentration, which is 10^-5 M for most compounds. The reported endpoint is percent growth (GI% or GIPRCNT), where numbers from 0 - 100% represent growth inhibition, and numbers from -100% - 0 represent cell death. For example, a value of 40 represents 60% growth inhibition. A value of 0 means no net growth occurred over the course of the experiment. A value of -40 indicates 40% of cells at the beginning of the experiment died by the end of the experiment. A value of -100 means all cells are dead at the end of the experiment.
NCI-60 Human Tumor Cell Lines Screen was performed using the standard one-dose NCI protocol, which is described in more detail at https://dtp.cancer.gov/discovery_development/nci-60/default.htm.
Compounds with GIPRCNT values below 10 were considered active. Activity score was based on GIPRCNT using the following formula: […]
Score is 0 for GIPRCNT values of 100 or above, 50 for GIPRCNT values of 0, and 100 for GIPRCNT values of -100.
Regarding `O=C(O)CC1=CCCCC1`, the growth was 101%.
The value for `O=C(NCc1ccco1)Nc1cccc2c(NC(=O)NCc3ccco3)cccc12` was 40% [100 µM]; that for `CC(=O)N(C(C)=O)c1ccc(C)cc1` was 111%.
The value for `CCOC(=O)c1ccc(NC(C)=O)o1` was 103%; that for `Cc1ccc2nc(N)nnc2c1` was 106%.
`c1ccc(Oc2c3ccccc3nc3ccccc23)cc1`: the growth was -5.48% (active).
Then `CC1CC(C)S(=O)(=O)C1` (stereo not given), with 106%; and `CCOC(=O)c1cc(Cl)c(O)c(Cl)c1`, with 126%; and `COc1nc(Nc2cccc(C(F)(F)F)c2)nc(OC)n1`, with 106%.
The value for `C=CC(C)(C)n1cc(C2=C(O)C(=O)C(c3cn(C(C)(C)C=C)c4ccccc34)=C(O)C2=O)c2ccccc21` was 103%; that for `CCC(=O)Oc1c(C)cc(O)c2ccccc12` was 95.7%; that for `CC(C)NC(=O)OCc1c(COC(=O)NC(C)C)c(-c2ccc(Cl)cc2)n2c1CCC2` was 66.7%.
Take `C=C1CC2(OC1=O)C(=O)N(C)c1ccc(I)cc12` (stereo not given): the growth was -64.8% (active).
`C=C1C(=O)C2CCN1CC2`: the growth was 93.7%.
For the compound `NS(=O)(=O)c1cc(=O)[nH]c(=O)[nH]1`, the growth was 105%.
Consider `OCC(O)COc1ccc(Cl)cc1Cl` (stereo not given), for which the growth is 103%.
The value for `CC(=O)C1C(=O)C(=O)N(c2cccc([N+](=O)[O-])c2)C1=O` (stereo not given) was 104%; that for `Cc1ccc(NC(=O)c2ccccc2Cl)cc1` was 109%; that for `Cc1cc(C(=O)c2ccccc2)cc(C)c1O` was 101%.
With `C=CCS(C)(=O)=O`, the growth was 96.7%.
Then `CCCCc1ccc2nc(NC(=O)OC)[nH]c2c1`, with 0.507% (active); and `C/C(Cc1ccccc1)=N\O`, with 98.3%; and `c1ccc2c(NCCCN3CCN(CCCNc4c5ccccc5nc5ccccc45)CC3)c3ccccc3nc2c1`, with -88.4% [100 µM] (active).
Then `COc1cccc(C(=O)O)c1OC`, with 90.9%.
The value for `O=C(O)CCCCCNC(=O)OCc1ccccc1` was 99.8%; that for `Cc1ccc(S(=O)(=O)Oc2ccc3sc4c(CO)ccc(NCCN(C)C)c4c(=O)c3c2)cc1` was -98% [100 µM] (active).
Take `S=c1nc2[nH]c3ccccc3c2n[nH]1`: the growth is 107%.
As for `CC(C)C1CCC(C)C(O)C1` (stereo not given), the growth is 93.5%.
Then `CCOC(=O)CNC(=O)Sc1ccc(C(C)(C)C)cc1`, with 88.3%.
Then `O=C1C=CC(=O)C2=C1CCCC2`, with 102%; and `Cc1ccccc1CC(N)C(=O)O` (stereo not given), with 108%; and `COc1c(CNC(=O)CCl)cc2[nH]c(C)cc2c1CNC(=O)CCl`, with 50.4%.
Consider `CC(CCC#N)(CCC#N)C(=O)c1ccccc1`, for which the growth is 107%.
As for `CC(O)C(F)(F)C(F)(F)C(F)(F)F` (stereo not given), the growth was 110%.
The value for `Cc1ccc(NCN2C(=O)c3ccccc3C2=O)c(C)n1` was 105%.
The value for `CCCCCC#CC(=O)O` was 107%; that for `COc1ccc(C2CCCCC2=O)cc1` (stereo not given) was 103%.
The value for `OCCNc1ccccc1` was 107%.
Regarding `COC1CC(OC(=O)c2ccc([N+](=O)[O-])cc2)C(COC(=O)c2ccc([N+](=O)[O-])cc2)O1` (stereo not given), the growth was 97.7%.
Regarding `CC12CCC3c4ccc(O)cc4CCC3C1CCC2=O` (stereo not given), the growth was 112%.
